Screening results as filed in PubChem BioAssay.
Shown are actives, neighbours in structure and some others; about 1.6% of the full set was active somewhere.
KCNQ2 inh = rat KCNQ2 potassium channel inhibitors, primary screen, cell-based, CHO-K1, FluxOR thallium flux, B-score. hit rate 1.1% among 310,000. 20 min; stronger effect = lower value. AID 2156, 2009. Potassium voltage-gated channel subfamily KQT member 2 (Rattus norvegicus), O88943. B-score at 10 µM;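 active = fluorescence ratio B-score at most minus 3 library SDs, with starting brightness B-score within 2 library SDs, cut at about -5.5 in these data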
KCNQ2 pot = potentiators of rat KCNQ2 potassium channel; CHO-K1 KCNQ2, FluxOR thallium flux fluorescence; stronger effect = higher value; B-score at 10 µM; hit rate 0.54% among 310,000;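 active = fluorescence ratio B-score at least 3 SD of library B-scores, with initial fluorescence B-score within 3 of them, cut at about 5.3 in these data; same plate scores as AID 2156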;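 also: B-score of peak minus minimum over baseline fluorescence ratio after K+ and Tl+ stimulus; positive B-score means potentiation of KCNQ2 with more thallium influx and brighter signal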
Kir21 conf inh = mouse Kir2.1 channel blockers, retest, confirmation, cell-based, FluxOR thallium flux, duplicate; Tl flux remaining, % of negative control (stronger effect = lower value), % at 10 µM; Kir2.1-expressing cells, FluxOR thallium flux fluorescence; stronger effect = lower value; hit rate 41% among 2,300; shares compounds with KCNQ2 pot;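 active = Primary-screen hit whose thallium flux fell at least 3 control SD below untreated wells in both duplicates, with normal baseline fluorescence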
Target sequence (P35561 whole entry, looked up): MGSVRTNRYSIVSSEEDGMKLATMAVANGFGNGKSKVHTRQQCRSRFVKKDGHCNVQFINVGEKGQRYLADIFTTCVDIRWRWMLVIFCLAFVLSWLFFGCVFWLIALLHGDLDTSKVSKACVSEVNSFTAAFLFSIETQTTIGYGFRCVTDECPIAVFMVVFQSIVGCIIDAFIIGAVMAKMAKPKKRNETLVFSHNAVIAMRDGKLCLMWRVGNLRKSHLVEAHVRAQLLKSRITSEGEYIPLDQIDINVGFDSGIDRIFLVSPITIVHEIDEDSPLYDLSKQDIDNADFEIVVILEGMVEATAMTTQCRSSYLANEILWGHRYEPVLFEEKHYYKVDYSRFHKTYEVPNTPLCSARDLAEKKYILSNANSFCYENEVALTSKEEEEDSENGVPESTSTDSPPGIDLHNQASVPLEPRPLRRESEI
HEK293 Tl flux = alters thallium flux in parental HEK293 cells, Kir2.1 counter-screen. shares compounds with KCNQ2 pot. FluxOR thallium flux fluorescence; 0% = unstimulated blank wells. FluxOR signal as % of negative control (100 = no effect), % at 10 µM. hit rate 19% among 2,300. AID 2105;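 active = dye signal at least 3 control SD above or below untreated wells in both duplicates, raw fluorescence within 3, either direction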;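 also: percent is based on the flux ratio of peak minus minimum fluorescence over baseline F0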
CHO-K1 ctr = nonspecific thallium flux increase in parental CHO-K1, confirmation, counter-screen for KCNQ2 potentiator project, cell-based, FluxOR thallium flux, duplicate; activity increase over 3SD of controls, % at 10 µM; shares compounds with KCNQ2 pot; hit rate 43% among 1,200; parental CHO-K1 cells, FluxOR thallium flux fluorescence; zero = vehicle mean+3SD, 100% = vehicle-minus-blank window; AID 2282, 2010;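 active = signal rise of at least 3 SD above the untreated control mean, in both duplicate wells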;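 also: counter screen of KCNQ2 potentiator hits so any rise reflects channel-independent effects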
KCNQ1 sel pot = human KCNQ1 channel potentiation off-target, confirmation, selectivity assay for KCNQ2 potentiator project, cell-based, CHO, FluxOR thallium flux; shares compounds with KCNQ2 pot; hit rate 28% among 1,200; activation over 3SD threshold, % at 10 µM; AID 2283, 2010; CHO KCNQ1 stable, FluxOR thallium flux fluorescence; beyond 3SD, as % of vehicle-control signal;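 active = fluorescence ratio rise of at least 3 SD of vehicle wells above their mean, in both replicate wells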
KCNQ2 pot conf = rat KCNQ2 channel potentiators, confirmation, cell-based, CHO, FluxOR thallium flux, duplicate; shares compounds with KCNQ2 pot; CHO-KCNQ2 cells, FluxOR thallium flux fluorescence; hit rate 68% among 1,200; potentiation, less the hit threshold, % at 10 µM;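 active = fluorescence ratio rising 3 SD or more over the vehicle control mean in both replicates, plus primary screen hit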;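 also: peak minus minimum thallium fluorescence divided by baseline after K/Tl stimulus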
Kir21 spec = mouse Kir2.1 channel activation off-target, confirmation, selectivity assay for KCNQ2 potentiator project, cell-based, HEK293, FluxOR thallium flux. shares compounds with KCNQ2 pot. HEK293 Kir2.1, FluxOR thallium flux fluorescence. activity over 3SD threshold, % at 10 µM. hit rate 2% among 1,200. AID 2345, 2010;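 active = fluorescence ratio rise of at least 3 SD above the vehicle-control mean, seen in both replicates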
KCNQ2 W236L pot = potentiators of retigabine-insensitive KCNQ2 W236L, mechanism study for KCNQ2 potentiator project, cell-based, rat KCNQ2 W236L, CHO, automated patch clamp; shares compounds with KCNQ2 pot; automated patch clamp current; current increase over 3SD of negative controls (%), stronger effect = higher value, % at 25 µM; hit rate 10% among 940; AID 2558, 2010;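 active = current increase at least 3 SD of the untreated controls above them in both duplicate recordings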
Large screens that a line does not name were inactive (follow-up assays come after a bar, where shown).

Cc1ccc(NNc2c(C)nc3ccccc3nc2=O)cc1	none
COc1ccc(NC(=S)NC(=O)c2ccc(Br)o2)cc1	KCNQ2 pot 8.52 | Kir21 conf inh inactive | HEK293 Tl flux 199.5% | CHO-K1 ctr inactive | KCNQ1 sel pot inactive | KCNQ2 pot conf 38.9 | Kir21 spec inactive | KCNQ2 W236L pot inactive
COc1ccc(OC)c(NC(=O)C(=O)NNC(=O)COc2ccc(Br)cc2C)c1	KCNQ2 pot 17 | Kir21 conf inh inactive | HEK293 Tl flux 350% | CHO-K1 ctr inactive | KCNQ1 sel pot 12 | KCNQ2 pot conf 68 | Kir21 spec inactive | KCNQ2 W236L pot inactive
Cc1sc(NC(=O)C2=COCCO2)c(C(N)=O)c1C	none
CCOC(=O)c1c(-c2ccccc2)csc1NC(=S)NC	KCNQ2 pot 7.8 | Kir21 conf inh inactive | HEK293 Tl flux 220% | CHO-K1 ctr inactive | KCNQ1 sel pot inactive | KCNQ2 pot conf 7.3 | Kir21 spec inactive | KCNQ2 W236L pot inactive
Cc1ccc(CNCCC2=CCCCC2)cc1	none | Kir21 conf inh 38% | HEK293 Tl flux 68%
COc1ccc(/C=C(/NC(=O)c2ccco2)C(=O)Nc2ccc(C(=O)O)cc2)cc1	none (no result: KCNQ2 pot)
O=C(NCc1ccncc1)C(=O)NC1CC1	none
O=C(Cc1ccccc1)Nc1ccccc1N1CCOCC1	none (no result: KCNQ2 pot)
COc1ccc(/C=N/n2c(-c3ccccc3)n[nH]c2=S)cc1	none (no result: KCNQ2 pot)
Cc1c(NC(=O)COC(=O)c2ccc(Br)o2)c(=O)n(-c2ccccc2)n1C	none (no result: KCNQ2 pot) | Kir21 conf inh inactive | HEK293 Tl flux inactive
COc1ccc(CNC(=S)Nc2ccccc2Cl)cc1	none
CCn1c(SCC(=O)NC2CCCC2)nnc1C(C)C	none
CCC(C)Sc1cccc(-c2nc3ccc(C)cn3c2NCc2ccccc2)c1 (stereo not given)	none (no result: KCNQ2 pot)
CC(C(=O)N1CCCCC1)n1ncn2cccc2c1=O (stereo not given)	none
S=c1nc(C2CC2)[nH]c2ccccc12	KCNQ2 pot 15.6 | Kir21 conf inh inactive | HEK293 Tl flux 341.0% | CHO-K1 ctr 16.6 | KCNQ1 sel pot inactive | KCNQ2 pot conf 46.2 | Kir21 spec inactive | KCNQ2 W236L pot inactive
CC(=O)N1CC(C)Sc2ccc(S(=O)(=O)NCc3ccccc3Cl)cc21 (stereo not given)	none (no result: KCNQ2 pot) | Kir21 conf inh 75% | HEK293 Tl flux inactive
O=C(NC(=S)Nc1ccccc1)c1ccc(Br)o1	KCNQ2 pot 8.16 | Kir21 conf inh inactive | HEK293 Tl flux 162.0% | CHO-K1 ctr 129.6 | KCNQ1 sel pot inactive | KCNQ2 pot conf 34.8 | Kir21 spec inactive | KCNQ2 W236L pot inactive
Cc1ccc(NC(=O)C2CC2C)c(Cl)c1 (stereo not given)	none
CCOC(=O)c1c(-c2ccccc2)csc1NC(=O)CSc1nnc(C)s1	none (no result: KCNQ2 pot)
CCC(=O)N(CCC(c1ccccc1)c1ccco1)Cc1cccs1 (stereo not given)	KCNQ2 inh -14 | Kir21 conf inh 62% | HEK293 Tl flux inactive
O=c1c2ccccc2nc(-c2ccccc2Cl)n1O	none (no result: KCNQ2 pot)
